Hits are enriched below; roughly 6.2% of the tested compounds scored in any of these assays.
HT1080-NT tox: kills 2HG-producing HT-1080-NT fibrosarcoma cells; HT-1080-NT fibrosarcoma viability, CellTiter-Glo ATP luminescence, 48 h; Potency, µM (titrated, usually from 46.1 µM), most hits filed as cytotoxic; 360,000 compounds, 1.6% hits; AID 686970;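 also: NT is the 2HG producing partner of a matched IDH1 knockdown line; nearly all actives have a fitted effect of over 55% in size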
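Luminescent CellTiter-Glo readout after 48 hours of compound exposure at 37 degrees C defined viability of HT-1080-NT cells. Activity was normalized to DMSO wells and cell-free media wells; concentration-response curves were fitted and assigned curve classes.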
HT1080 IDH1KD tx: toxicity to HT-1080 IDH1 knockdown cells (counter line); HT-1080 IDH1 knockdown viability, ATP luminescence, 48 h; Potency, µM (top dose mostly 46.1 µM), usual class: cytotoxic; 360,000 compounds, 2% hits; AID 686971
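% activity derives from luminescence (CellTiter-Glo), normalised to DMSO and no-cell wells. HT-1080-IDH1KD cells, 750/well, had 48 h compound exposure at 37 °C.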
S2 tox: viability counter-screen for ATXN expression inhibitors. 400,000 compounds, 0.49% hits. Potency, µM (doses to about 56.7 µM), usual class: cytotoxic. S2 cells (HEK-293 line with an ATXN2-luciferase reporter) viability, CellTiter-Fluor protease fluorescence, 24 h; also: nearly all actives have a fitted effect of over 40% in size
KB-3-1 tox: KB-3-1 parental cell cytotoxicity; KB-3-1 viability, CellTiter-Glo ATP luminescence, 72 h; Potency, µM (top dose mostly 46.1 µM), hits mostly cytotoxic; 400,000 compounds, 1.4% hits; AID 1347075; also: nearly all actives have a fitted effect of over 60% in size
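Viability of parental KB-3-1 cells, measured by CellTiter-Glo luminescence, followed a 72 h incubation at 37 °C with pinned compounds in phenol-red-free DMEM containing 10% FBS.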
KB-V1 MDR tox: kills drug-selected multidrug resistant KB-V1 cells; KB-V1 MDR cells viability, CellTiter-Glo, 72 h; Potency, µM (doses to about 46.1 µM), actives largely listed as cytotoxic; 400,000 compounds, 3.4% hits; also: nearly all actives have a fitted effect of over 60% in size
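Drug-selected KB-V1 cells, grown in DMEM lacking phenol red with 10% FBS, receive compound titrations; after three days at 37 degrees C, surviving cell ATP is quantified by CellTiter-Glo luminescence and responses normalized and curve-fitted.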
ATXN2 expr inh: reduces ATXN2 reporter expression in HEK-293 cells | HEK-293 ATXN2-luciferase reporter, luminescence, 24 h | Potency, µM (series often up to 57 µM), hits mostly inhibitors | 360,000 compounds, 0.72% hits; also: nearly all actives have a fitted effect of over 55% in size
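qHTS (up to 57 uM final) was run with 24 h compound exposure of reporter cells at 37 °C. Each well was multiplexed: SteadyGlo luminescence measured ATXN2-luciferase expression after a fluorogenic Gly-Phe-AFC viability readout (25 uM final).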
A number is an active result; 0 = inactive; ? = inconclusive; - = not tested or not shown; [ ] = another dose, or the depositor's remark. Calls follow the shape of the dose curve; as a rule, active = well fitted curve in the direction sought with a large enough effect; inconclusive = small, poorly fitted or top-dose-only effect, or another doubt; inactive = no such curve, though single readings can be large; an effect the other way counts as inactive or inconclusive.

SMILES	HT1080-NT tox	HT1080 IDH1KD tx	S2 tox	KB-3-1 tox	KB-V1 MDR tox	ATXN2 expr inh
COc1ccc(-c2sc3ccc(N4CCOCC4)cc3c2C#CCCO)cc1	23.1µM	23.1µM	?	?	?	?
Cc1cccc(NC(=O)c2ccc(-n3c(C)nnc3C)cc2)c1	-	-	0	0	0	0
N#C/C(=C(/O)c1cccc(F)c1)c1nc2ccccc2s1	0	0	0	5.8µM	2.91µM	-
O=C(Nc1ccc(Cn2cccn2)cc1)c1ccc(COc2cccc(Br)c2)cc1	0	?	?	0.73µM	9.2µM	0
COc1ccc(S(=O)(=O)N2CCOCC2)cc1NC(=O)Cc1cccs1	0	0	0	?	0	0
COc1ccc(CCNC(=O)CCn2c(=O)[nH]c3cc(OC)c(OC)cc3c2=O)cc1OC	0	0	0	0	0	0
Fc1ccc2[nH]c3c(NCc4ccco4)ncnc3c2c1	-	-	-	?	0	-
C[C@@]12C(C[C@H](O)[C@@]34C[C@@H](CCC13)[C@@H](CO)C4=O)[C@](C)(C(=O)O)CC[C@@H]2O (stereo not given in full)	29µM	?	0	0	0	0
COc1cccc2cc(-c3nnc(SCC(=O)Nc4ccc(NC(C)=O)cc4)n3C)oc12	0	0	0	?	0	0
CC(C)(C)c1cc[n+](C2=C([O-])c3ccccc3C(=O)/C2=N\S(=O)(=O)c2cccs2)cc1	14.6µM	13µM	?	16.4µM	0	10.6µM
COc1cc(NC(=O)c2cc(Cl)ccc2Cl)ccc1NC(=O)c1cc2ccccc2o1	-	-	-	0	0	31.6µM
O=c1c(-c2nnc(SCc3ccc(Cl)cc3)o2)cccn1Cc1ccccc1	?	?	?	0	4.6µM	0
COc1ccc(NC(=O)NCCN2CCc3ccccc3C2)cc1	0	0	0	0	0	0
CCOc1ccccc1N1CCN(c2ncnc3scc(-c4ccc(OC)cc4)c23)CC1	?	?	0	13µM	?	?
CC(C)(C)C1CCC2(CC1)NC(=S)N(c1ccccc1)N2 (stereo not given)	?	5.8µM	0	?	0	0
O=C(c1cc(-c2ccc(Cl)c(Cl)c2)on1)N1CCN(c2ccccc2)CC1	0	0	0	0	0	0
COc1cccc(Cc2nc3cccnc3n2C2CCN(Cc3ccc(C)s3)CC2)c1	-	-	0	-	-	-
Cc1ccc(C(=O)NCc2ccccc2)cc1Br	0	0	0	0	18µM	0
CCOc1ccccc1C1N=C(N)Nc2nc3ccccc3n21 (stereo not given)	-	-	0	0	0	0
CCOc1ccc(NC(=O)CN2CCN(c3ccccc3C)CC2)cc1S(=O)(=O)N1CCCC1	0	0	0	0	4.1µM	0
CCN(CC)c1ccc(C(=O)OCC(=O)Nc2cccc(S(=O)(=O)NC3=NCCCCC3)c2)cc1	0	0	0	?	21µM	0
CCCN(CCC)C(=O)CCSCCC(=O)N(CCC)CCC	0	0	0	0	18µM	0
O=C(c1ccc(S(=O)(=O)c2ccccc2)cc1)N1CCc2ccccc2C1	0	0	0	0	18µM	0
Cc1ccc(-c2csc(NC(=O)c3ccc4c(=O)n5c(nc4c3)CCCCC5)n2)cc1	0	0	0	0	10µM	0
COc1cc(C2=NOC(C(=O)NCc3ccc(F)cc3)C2)cc(OC)c1OC (stereo not given)	1.1µM	0.71µM	0	1.5µM	1.5µM	0
SMILES	HT1080-NT tox	HT1080 IDH1KD tx	S2 tox	KB-3-1 tox	KB-V1 MDR tox	ATXN2 expr inh
Clc1cccc(C2=NC(c3cccs3)=Nc3ccc(Br)cc3N2)c1	-	-	?	0	0	0
CCOCC(=O)Nc1c(C(=O)OCC)oc2ccccc12	0	0	0	0	0	0
O=C(NCc1ccco1)c1nc2c(nnn2Cc2ccccc2Cl)c(=O)[nH]1	17.8µM	?	?	?	0	15.8µM
C=C1C(=O)OC2C1CCC(C)=C1C(=O)C3OC3(C)C12 (stereo not given)	?	16.4µM	8.91µM	?	?	7.08µM
CN(C)CCCN(Cc1cc2cc3c(cc2[nH]c1=O)OCO3)C(=S)Nc1cccc(Cl)c1	14.6µM	0	0	0	0	0
COC(=O)c1cnn(-c2ccc(C(=O)Nc3cc(OC)c(OC)c(OC)c3)cc2)c1N	-	-	0	0	0	0
Cc1cc(C)n2ncc(C(=O)Nc3ccccc3)c2n1	-	-	-	0	?	-
CC(=O)Nc1ccc(SCC(=O)c2ccc(Br)s2)cc1	26µM	18µM	0	0	0	0
Cn1cccc1C1C=C(c2ccc(C(C)(C)C)cc2)Nc2ncnn21 (stereo not given)	0	0	-	?	16µM	0
CSC(=Nc1ccccc1)N=C(SCc1ccccc1)N(C)C	21µM	13µM	9.5µM	4.1µM	5.8µM	?

Bioassay records from PubChem.
